# PubChem BioAssay (NCATS)
# Inconclusive results are not listed. Activity calls are given as the source filed them. Unless noted, calls follow the shape of the dose curve; as a rule, active = well fitted cell-killing curve with a large enough effect; inconclusive = small, poorly fitted or top-dose-only effect, or effect the other way; inactive = no such curve, though single readings can be large or run the other way.
# Tests used:
# [1] = Quantitative High-Throughput drug screen in 47 multiple myeloma cell lines against the NCATS MIPE library collection: KMS28PE_JCRB cell viability assay (AID 1918983); also: nearly all actives have a fitted effect of over 35% in size
# Procedure, shortened: (§1)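 MIPE 4.0 approved/investigational drugs; 500 cells/well; 48 h 37 °C humidified 5% CO2; CTG luminescence readout; DMSO = 100%, media = 0% viability.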
# [2] = Quantitative High-Throughput drug screen in 47 multiple myeloma cell lines against the NCATS MIPE library collection: L363_DSMZ cell viability assay (AID 1918984); also: nearly all actives have a fitted effect of over 40% in size
# Procedure, shortened: as §1
# [3] = Quantitative High-Throughput drug screen in 47 multiple myeloma cell lines against the NCATS MIPE library collection: KMS34_JCRB cell viability assay (AID 1918985); also: nearly all actives have a fitted effect of over 40% in size
# Procedure, shortened: as §1
# [4] = Quantitative High-Throughput drug screen in 47 multiple myeloma cell lines against the NCATS MIPE library collection: OCIMY7_PLB cell viability assay (AID 1918987); also: nearly all actives have a fitted effect of over 65% in size
# Procedure, shortened: as §1
# [5] = Quantitative High-Throughput drug screen in 47 multiple myeloma cell lines against the NCATS MIPE library collection: OCIMY5_PLB cell viability assay (AID 1918988); also: nearly all actives have a fitted effect of over 65% in size
# Procedure, shortened: as §1
# [6] = Quantitative High-Throughput drug screen in 47 multiple myeloma cell lines against the NCATS MIPE library collection: XG6_PLB cell viability assay (AID 1919865); also: nearly all actives have a fitted effect of over 40% in size
# Procedure, shortened: as §1
# [7] = Quantitative High-Throughput drug screen in 47 multiple myeloma cell lines against the NCATS MIPE library collection: XG1_PLB cell viability assay (AID 1919866); also: nearly all actives have a fitted effect of over 35% in size
# Procedure, shortened: as §1
# [8] = Quantitative High-Throughput drug screen in 47 multiple myeloma cell lines against the NCATS MIPE library collection: VP6_DJ cell viability assay (AID 1919867); also: nearly all actives have a fitted effect of over 40% in size
# Procedure, shortened: as §1
# [9] = Quantitative High-Throughput drug screen in 47 multiple myeloma cell lines against the NCATS MIPE library collection: UTMC2_PLB cell viability assay (AID 1919868); conditions: CellTiter-Glo ATP luminescence, 48 h; viability (% of DMSO control): at 45.8 µM (top of the series) unless noted; also: nearly all actives have a fitted effect of over 55% in size
# Procedure, shortened: as §1
# [10] = Quantitative High-Throughput drug screen in 47 multiple myeloma cell lines against the NCATS MIPE library collection: PE2_PLB cell viability assay (AID 1919869); also: nearly all actives have a fitted effect of over 35% in size
# Procedure, shortened: as §1
# [11] = Quantitative High-Throughput drug screen in 47 multiple myeloma cell lines against the NCATS MIPE library collection: PCM6_Riken cell viability assay (AID 1919870); also: nearly all actives have a fitted effect of over 30% in size
# Procedure, shortened: as §1
# [12] = Quantitative High-Throughput drug screen in 47 multiple myeloma cell lines against the NCATS MIPE library collection: RPMI8226_ATCC cell viability assay (AID 1919871); also: nearly all actives have a fitted effect of over 30% in size
# Procedure, shortened: as §1
# [13] = Quantitative High-Throughput drug screen in 47 multiple myeloma cell lines against the NCATS MIPE library collection: OPM2_DSMZ cell viability assay (AID 1919872); also: nearly all actives have a fitted effect of over 30% in size
# Procedure, shortened: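 CellTiter-Glo ATP luminescence gave viability after 48 h compound treatment at 37C of 500 multiple myeloma cells per well. Normalisation used DMSO-only wells as 100% and media-only wells as 0% viability; primary qHTS of approved and investigational drugs.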
# [14] = Quantitative High-Throughput drug screen in 47 multiple myeloma cell lines against the NCATS MIPE library collection: KMS11_JCRBsus cell viability assay (AID 1919873); also: nearly all actives have a fitted effect of over 50% in size
# Procedure, shortened: as §1
# [15] = Quantitative High-Throughput drug screen in 47 multiple myeloma cell lines against the NCATS MIPE library collection: KMS28BM_JCRB cell viability assay (AID 1919874); also: nearly all actives have a fitted effect of over 35% in size
# Procedure, shortened: as §1
# [16] = qHTS drug screen for cell cycle checkpoint inhibitors in PARPi-resistant BRCA-mutant ovarian cancer cell lines. (AID 1963452; calls by dose curve); conditions: PEO1/OlaR viability, CellTiter-Glo luminescence, 96 h; for Z-AUC: stronger effect = lower value
# Procedure, shortened: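 PEO1, PEO4 and PEO1/OlaR ovarian cancer cells, 600 per well, exposed 96 h at 37C to a dilution series. Viability read by CellTiter-Glo luminescence, normalized to DMSO and empty wells; activity summarized as Z-AUC.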
# [17] = qHTS for identification of novel therapeutic agents for treatment of microphthalmiaassociated transcription factor (MiT) renal cell carcinoma (RCC) (AID 1963991; calls by dose curve); conditions: CellTiter-Glo, 48 h; for Potency: active = Z-AUC below -0.8 in all three lines; for z-score: stronger effect = lower value
# Procedure, shortened: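 Three TFE3-fusion RCC cell lines (UOK109, UOK124, UOK145), 500 cells/well, were exposed to the 1912-compound MIPE 4.0 library for 48 hours at 37 C. Viability was read by CellTiter-Glo luminescence, normalised to DMSO (100%) and empty wells (0%), with 11-concentration curve fits.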
# [18] = Quantitative High-Throughput drug screen in 47 multiple myeloma cell lines against the NCATS MIPE library collection: OPM1_PLB cell viability assay (AID 1918989); also: nearly all actives have a fitted effect of over 40% in size
# Procedure, shortened: as §1
# [19] = Quantitative High-Throughput drug screen in 47 multiple myeloma cell lines against the NCATS MIPE library collection: U266_ATCC cell viability assay (AID 1919864); also: nearly all actives have a fitted effect of over 35% in size
# Procedure, shortened: as §1
# [20] = Quantitative High-Throughput drug screen in 47 multiple myeloma cell lines against the NCATS MIPE library collection: SKMM1_PLB cell viability assay (AID 1919863); conditions: SKMM1 myeloma viability, CellTiter-Glo ATP, 48 h; viability: stronger effect = lower value; also: nearly all actives have a fitted effect of over 35% in size
# Procedure, shortened: as §1
# [21] = measured here: PEO1 parental Z-AUC
# [22] = TFE3-RCC UOK109 viability, measured here: UOK109 Z-AUC
# [23] = TFE3-RCC viability, measured here: UOK124 Z-AUC
# [24] = TFE3-RCC viability, measured here: UOK145 Z-AUC
# Potency is read from the fitted curve at half-maximal effect.
compound,measurement,setting,value
CC(C)c1cnn2c(NCc3ccccc3)cc(N[C@@H](CO)[C@H](O)CO)nc12,Potency,[1],296 nM (active)
same,Potency,[2],148 nM (active)
same,Potency,[3],662 nM (active)
same,Potency,[4],235 nM (active)
same,Potency,[5],235 nM (active)
same,Potency,[6],235 nM (active)
same,Potency,[7],264 nM (active)
same,Potency,[8],187 nM (active)
same,Potency,[9],209 nM (active)
same,Potency,[10],235 nM (active)
same,Potency,[11],93.5 nM (active)
same,Potency,[12],332 nM (active)
same,Potency,[13],332 nM (active)
same,Potency,[14],148 nM (active)
same,Potency,[15],296 nM (active)
same,Z-AUC,[16],-1.87 (inactive)
same,Z-AUC,[16]; [21],-1.92
same,Z-AUC,[16]; measured here: PEO4 Z-AUC,-1.77
same,Potency,[17]; TFE3-RCC UOK109 viability,372 nM (active)
same,z-score,[17]; [22],-1.04
same,z-score,[17]; [23],-0.933
same,z-score,[17]; [24],-1.84
CC[C@@]1(O)C(=O)OCc2c1cc1n(c2=O)Cc2cc3cc(O)ccc3nc2-1,Potency,[1],469 nM (active)
same,Potency,[2],935 nM (active)
same,Potency,[3],1180 nM (active)
same,Potency,[5],1660 nM (active)
same,Potency,[18],2960 nM (active)
same,Potency,[19],2960 nM (active)
same,Potency,[6],13.2 nM (active)
same,Potency,[7],66.2 nM (active)
same,Potency,[8],418 nM (active)
same,Potency,[9],37.2 nM (active)
same,Potency,[10],264 nM (active)
same,Potency,[11],743 nM (active)
same,Potency,[12],8330 nM (active)
same,Potency,[13],3320 nM (active)
same,Potency,[14],1180 nM (active)
same,Potency,[16],38.9 nM (active)
same,Z-AUC,[16]; [21],-3.38
same,Z-AUC,[16]; measured here: PEO4 Z-AUC,-2.58
same,Potency,[17]; TFE3-RCC UOK109 viability,1480 nM (active)
same,z-score,[17]; [22],-0.967
same,z-score,[17]; [23],-1.78
same,z-score,[17]; [24],-2.02
CC(=O)OCC(=O)[C@@]1(O)[C@H](C)C[C@H]2[C@@H]3C=C(C)C4=Cc5c(cnn5-c5ccccc5)C[C@]4(C)[C@@H]3[C@@H](O)C[C@@]21C,Potency,[1],20900 nM (active)
same,Potency,[2],46.9 nM (active)
same,Potency,[3],8330 nM (active)
same,Potency,[5],7430 nM (active)
same,Potency,[18],9350 nM (active)
same,Potency,[20],18700 nM (active)
same,Potency,[6],4180 nM (active)
same,Potency,[7],5260 nM (active)
same,Potency,[8],9350 nM (active)
same,Potency,[9],11800 nM (active)
same,Potency,[10],8330 nM (active)
same,Potency,[11],3320 nM (active)
same,Potency,[12],4180 nM (active)
same,Potency,[13],20900 nM (active)
same,Potency,[15],inactive
same,Z-AUC,[16],-0.679 (inactive)
same,Z-AUC,[16]; [21],0.732
same,Z-AUC,[16]; measured here: PEO4 Z-AUC,-0.158
O=c1[nH]c(=O)n(C2CCCO2)cc1F (centres undefined),Potency,[1],inactive
same,Potency,[2],inactive
same,Potency,[3],inactive
same,Potency,[5],42900 nM (active)
same,Potency,[18],inactive
same,Potency,[8],inactive
same,Potency,[9],inactive
same,Potency,[10],inactive
same,Potency,[11],inactive
same,Potency,[12],inactive
same,Potency,[13],inactive
same,Potency,[14],inactive
same,Z-AUC,[16],1.33 (inactive)
same,Z-AUC,[16]; [21],1.12
same,Z-AUC,[16]; measured here: PEO4 Z-AUC,0.998
same,z-score,[17]; [22],0.952
same,z-score,[17]; [23],1.45
same,z-score,[17]; [24],0.901
C[C@@H](Oc1cc(-n2cnc3ccc(CN4CCN(C)CC4)cc32)sc1C(N)=O)c1ccccc1C(F)(F)F,Potency,[1],93.5 nM (active)
same,Potency,[2],11.8 nM (active)
same,Potency,[3],41.8 nM (active)
same,Potency,[5],46.9 nM (active)
same,Potency,[19],16600 nM (active)
same,Potency,[7],14.8 nM (active)
same,Potency,[8],18700 nM (active)
same,Potency,[11],13200 nM (active)
same,Potency,[13],59 nM (active)
same,Potency,[14],23.5 nM (active)
same,Z-AUC,[16],-0.926 (inactive)
same,Z-AUC,[16]; [21],-1.54
same,Z-AUC,[16]; measured here: PEO4 Z-AUC,-1.51
same,Potency,[17]; TFE3-RCC UOK109 viability,6620 nM (active)
same,z-score,[17]; [22],-0.886
same,z-score,[17]; [23],-1.58
same,z-score,[17]; [24],-1.64
CN1c2cc(O)c(N=NC(N)=O)cc2CC1S(=O)(=O)O (centres undefined),Potency,[1],inactive
same,Potency,[2],inactive
same,Potency,[3],inactive
same,Potency,[5],inactive
same,Potency,[18],inactive
same,viability,[20],97.7% (inactive)
same,Potency,[8],inactive
same,Potency,[10],inactive
same,Potency,[11],inactive
same,Potency,[12],inactive
same,Potency,[13],14800 nM (active)
same,Potency,[14],inactive
same,Potency,[15],inactive
same,Z-AUC,[16],1.01 (inactive)
same,Z-AUC,[16]; [21],0.677
same,Z-AUC,[16]; measured here: PEO4 Z-AUC,1.13
same,z-score,[17]; [22],0.359
same,z-score,[17]; [23],0.697
same,z-score,[17]; [24],0.51
OCCCNc1cc(-c2ccnc(Nc3cccc(Cl)c3)n2)ccn1,Potency,[1],148 nM (active)
same,Potency,[2],33.2 nM (active)
same,Potency,[3],132 nM (active)
same,Potency,[5],105 nM (active)
same,Potency,[20],148 nM (active)
same,Potency,[6],33.2 nM (active)
same,Potency,[7],41.8 nM (active)
same,Potency,[8],23.5 nM (active)
same,Potency,[9],41.8 nM (active)
same,Potency,[10],37.2 nM (active)
same,Potency,[11],16.6 nM (active)
same,Potency,[12],187 nM (active)
same,Potency,[13],235 nM (active)
same,Potency,[14],52.6 nM (active)
same,Potency,[15],93.5 nM (active)
same,Z-AUC,[16],-1.99 (inactive)
same,Z-AUC,[16]; [21],-2.3
same,Z-AUC,[16]; measured here: PEO4 Z-AUC,-2.17
same,Potency,[17]; TFE3-RCC UOK109 viability,209 nM (active)
same,z-score,[17]; [22],-1.57
same,z-score,[17]; [23],-0.939
same,z-score,[17]; [24],-2.05
c1cc(-c2cnn3cc(-c4ccc(OCCN5CCCCC5)cc4)cnc23)ccn1,Potency,[1],11800 nM (active)
same,Potency,[2],inactive
same,Potency,[3],13200 nM (active)
same,Potency,[5],4690 nM (active)
same,Potency,[18],4180 nM (active)
same,Potency,[20],20900 nM (active)
same,Potency,[19],13200 nM (active)
same,Potency,[6],4180 nM (active)
same,Potency,[7],5900 nM (active)
same,Potency,[8],3720 nM (active)
same,Potency,[10],3320 nM (active)
same,Potency,[11],1870 nM (active)
same,Potency,[12],16600 nM (active)
same,Potency,[13],20900 nM (active)
same,Z-AUC,[16],0.293 (inactive)
same,Z-AUC,[16]; [21],0.413
same,Z-AUC,[16]; measured here: PEO4 Z-AUC,0.377
CN(c1ncccc1CNc1nc(Nc2ccc3c(c2)CC(=O)N3)ncc1C(F)(F)F)S(C)(=O)=O,Potency,[1],9350 nM (active)
same,Potency,[2],2640 nM (active)
same,Potency,[3],8330 nM (active)
same,Potency,[5],5260 nM (active)
same,Potency,[18],4690 nM (active)
same,Potency,[19],9350 nM (active)
same,Potency,[6],3720 nM (active)
same,Potency,[7],3320 nM (active)
same,Potency,[8],2640 nM (active)
same,Potency,[9],2350 nM (active)
same,Potency,[10],3320 nM (active)
same,Potency,[11],2350 nM (active)
same,Potency,[12],8330 nM (active)
same,Potency,[13],7430 nM (active)
same,Potency,[14],2640 nM (active)
same,Potency,[15],6620 nM (active)
same,Z-AUC,[16],-0.236 (inactive)
same,Z-AUC,[16]; [21],-0.701
same,Z-AUC,[16]; measured here: PEO4 Z-AUC,-0.665
